Test results taken from PubChem BioAssay (NCATS).
Results filed as inconclusive are left out. A number with no mark means an inactive call. Active and inactive are the calls of the source. Calls come from the whole dose curve; as a rule, active = well fitted cell-killing curve with a large enough effect; inconclusive = small, poorly fitted or top-dose-only effect, or effect the other way; inactive = no such curve, though single readings can be large or run the other way.

Key:
[1] = Quantitative High-Throughput drug screen in 47 multiple myeloma cell lines against the NCATS MIPE library collection: LP1_DSMZ cell viability assay (AID 1918982); note: nearly all actives have a fitted effect of over 35% in size
Summary of the method: (§1)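 Inhibition of viability over 48 h was scored by ATP content (CellTiter-Glo) in 500-cell wells. Zero and full viability were defined by media-only and DMSO-only wells.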

[2] = Quantitative High-Throughput drug screen in 47 multiple myeloma cell lines against the NCATS MIPE library collection: L363_DSMZ cell viability assay (AID 1918984); note: nearly all actives have a fitted effect of over 40% in size
Summary of the method: as §1

[3] = Quantitative High-Throughput drug screen in 47 multiple myeloma cell lines against the NCATS MIPE library collection: OPM1_PLB cell viability assay (AID 1918989); note: nearly all actives have a fitted effect of over 40% in size
Summary of the method: as §1

[4] = Quantitative High-Throughput drug screen in 47 multiple myeloma cell lines against the NCATS MIPE library collection: SKMM1_PLB cell viability assay (AID 1919863); settings: SKMM1 myeloma viability, CellTiter-Glo ATP, 48 h; viability: hits give low values; note: nearly all actives have a fitted effect of over 35% in size; for viability: series mostly up to about 46 µM
Summary of the method: as §1

[5] = Quantitative High-Throughput drug screen in 47 multiple myeloma cell lines against the NCATS MIPE library collection: U266_ATCC cell viability assay (AID 1919864); note: nearly all actives have a fitted effect of over 35% in size
Summary of the method: as §1

[6] = Quantitative High-Throughput drug screen in 47 multiple myeloma cell lines against the NCATS MIPE library collection: KMS28PE_JCRB cell viability assay (AID 1918983); note: nearly all actives have a fitted effect of over 35% in size
Summary of the method: as §1

[7] = Quantitative High-Throughput drug screen in 47 multiple myeloma cell lines against the NCATS MIPE library collection: KMS34_JCRB cell viability assay (AID 1918985); note: nearly all actives have a fitted effect of over 40% in size
Summary of the method: as §1

[8] = Quantitative High-Throughput drug screen in 47 multiple myeloma cell lines against the NCATS MIPE library collection: OCIMY7_PLB cell viability assay (AID 1918987); note: nearly all actives have a fitted effect of over 65% in size
Summary of the method: as §1

[9] = Quantitative High-Throughput drug screen in 47 multiple myeloma cell lines against the NCATS MIPE library collection: OCIMY5_PLB cell viability assay (AID 1918988); note: nearly all actives have a fitted effect of over 65% in size
Summary of the method: as §1

[10] = Quantitative High-Throughput drug screen in 47 multiple myeloma cell lines against the NCATS MIPE library collection: XG6_PLB cell viability assay (AID 1919865); note: nearly all actives have a fitted effect of over 40% in size
Summary of the method: as §1
Potency is the fitted concentration of half-maximal effect.

SMILES | Potency [1] | Potency [2] | Potency [3] | Potency [4] | Potency [5] | Potency [6] | Potency [7] | Potency [8] | Potency [9] | Potency [10] | viability [4] [%]
Cc1coc2c1C(=O)C(=O)c1c-2ccc2c1CCCC2(C)C | 4180 nM (active) | 41.8 nM (active) | 20900 nM (active) | 18700 nM (active) | inactive |  |  |  |  |  | 
C[C@@H](Oc1cc(-n2cnc3ccc(CN4CCN(C)CC4)cc32)sc1C(N)=O)c1ccccc1C(F)(F)F |  | 11.8 nM (active) |  |  |  | 93.5 nM (active) | 41.8 nM (active) |  |  |  | 
O=C(NCCCNc1nc(Nc2cccc(NC(=O)N3CCCC3)c2)ncc1I)c1cccs1 |  |  | 3720 nM (active) | 20900 nM (active) | 18700 nM (active) | 18700 nM (active) | 1050 nM (active) | 1870 nM (active) | 13200 nM (active) | 1320 nM (active) | 
Cc1[nH]c2ccccc2c1CCNCc1ccc(C=CC(=O)NO)cc1 |  |  | 26.4 nM (active) | 105 nM (active) |  | 59 nM (active) | 52.6 nM (active) | 74.3 nM (active) | 41.8 nM (active) | 148 nM (active) | 
CCCCCCCCCC(=O)N[C@@H](Cc1c[nH]c2ccccc12)C(=O)N[C@H](CC(N)=O)C(=O)N[C@@H](CC(=O)O)C(=O)N[C@@H]1C(=O)NCC(=O)N[C@@H](CCCN)C(=O)N[C@@H](CC(=O)O)C(=O)N[C@H](C)C(=O)N[C@@H](CC(=O)O)C(=O)NCC(=O)N[C@H](CO)C(=O)N[C@@H]([C@@H](C)CC(=O)O)C(=O)N[C@@H](CC(=O)c2ccccc2N)C(=O)O[C@@H]1C |  | inactive |  |  |  | inactive |  |  | inactive | inactive | 145
CNC(=O)CN1CCC(Oc2cc3c(Nc4cccc(Cl)c4F)ncnc3cc2OC)CC1 |  |  | 33.2 nM (active) | 26.4 nM (active) | inactive | 83.3 nM (active) | 37.2 nM (active) | 83.3 nM (active) | 11.8 nM (active) | inactive | 
CNC(=O)c1ccc(-c2cnc3ncc(Cc4ccc5ncccc5c4)n3n2)cc1F |  | inactive | inactive |  |  | inactive | inactive |  | 23500 nM (active) |  | 133
Cc1cc(Nc2nc(N[C@@H](C)c3ccc(F)cc3)c(C#N)cc2F)n[nH]1 |  |  | 1320 nM (active) | 1050 nM (active) | 16600 nM (active) | 935 nM (active) | 833 nM (active) | 418 nM (active) | 4180 nM (active) | 1050 nM (active) | 
Fc1cc(-c2cccc3ncc(-c4cnn(C5CCNCC5)c4)nc23)cc(F)c1CN1CCOCC1 |  | 6620 nM (active) | 8330 nM (active) |  | 20900 nM (active) | 23500 nM (active) | 14800 nM (active) | 6620 nM (active) |  | 7430 nM (active) | 
COc1cc(C)c(Sc2cnc(NC(=O)c3ccc(CNC(C)C(C)C)cc3)s2)cc1C(=O)N1CCN(C(C)=O)CC1 (stereo not drawn) |  | 9350 nM (active) | 18700 nM (active) |  |  | 14800 nM (active) |  | 10500 nM (active) |  | 16600 nM (active) | 
Nc1nccc(Oc2ccc(NC(=O)c3c[nH]cc(-c4ccc(F)cc4)c3=O)cc2F)c1Cl |  |  | 23500 nM (active) |  | 20900 nM (active) | 37200 nM (active) | 18700 nM (active) | 18700 nM (active) | 26400 nM (active) | 16600 nM (active) | 
CC(NCc1ccc2c(c1)nc(NC(=O)c1ccc(-c3cn[nH]c3)s1)n2CC(C)(C)O)C(C)(C)C (stereo not drawn) |  |  | 264 nM (active) | 743 nM (active) | 332 nM (active) | 469 nM (active) | 372 nM (active) | 148 nM (active) | 235 nM (active) | 235 nM (active) | 
O=C(Nc1nc2cccc(-c3ccc(CN4CCS(=O)(=O)CC4)cc3)n2n1)C1CC1 |  |  | 14800 nM (active) | 16600 nM (active) | 14800 nM (active) | 13200 nM (active) | 8330 nM (active) | 9350 nM (active) | 6620 nM (active) | 16600 nM (active) | 
CC(C)c1nn(-c2c(Cl)cccc2Cl)c2nc(Cc3ccc(OCCO)cc3)[nH]c(=O)c12 |  |  | 132 nM (active) | 332 nM (active) | 209 nM (active) | 296 nM (active) | 118 nM (active) | 74.3 nM (active) | 74.3 nM (active) | 83.3 nM (active) | 
CCCCc1nc2cc(C=CC(=O)NO)ccc2n1CCN(CC)CC |  |  | 148 nM (active) | 590 nM (active) |  | 526 nM (active) | 372 nM (active) | 935 nM (active) | 41.8 nM (active) | 4690 nM (active) | 
CC(C)Nc1cc(C(F)(F)F)cc2nc(NC(=O)c3cccnc3)nn12 |  | inactive | inactive |  | 7430 nM (active) | inactive | inactive |  | 8330 nM (active) |  | 
C=CCn1c(=O)c2cnc(Nc3ccc(N4CCN(C)CC4)cc3)nc2n1-c1cccc(C(C)(C)O)n1 |  | 83.3 nM (active) | 590 nM (active) |  |  | 590 nM (active) | 14.8 nM (active) |  | 332 nM (active) |  | 
CN1CCN(c2ccc3nc(-c4c(N)c5c(F)cccc5[nH]c4=O)[nH]c3c2)CC1 |  |  | 3720 nM (active) |  | 13200 nM (active) | 26400 nM (active) | 16600 nM (active) | 3320 nM (active) | 16600 nM (active) | 2090 nM (active) | 
